The results in this text go back to PubChem BioAssay (NCI).

Assay [1] is described as follows: NCI Yeast Anticancer Drug Screen. Data for the rad50 strain (AID 155).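 Also: 0% = growth of vehicle-only cultures of the same strain.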 As to conditions: S. cerevisiae rad50 strain growth inhibition, active compounds read high. In short, it runs like this: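 Relative growth inhibition (compound vs vehicle) was measured in yeast with a defined repair-gene alteration.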
A short description of assay [2]: NCI Yeast Anticancer Drug Screen. Data for the mec2-1 strain (AID 157). Particulars: S. cerevisiae mec2-1 strain, active compounds read high. A digest of the protocol:
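Yeast mec2-1 mutant treated with compound. Readout: growth inhibition vs vehicle controls.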

Assay [3] in a line: NCI Yeast Anticancer Drug Screen. Data for the sgs1 mgt1 strain (AID 161).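 Also: 0% = growth of cultures given vehicle only.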 As to conditions: S. cerevisiae sgs1 mgt1 strain, active compounds read high. In short, it runs like this:
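Genetically altered yeast, compound exposure, growth inhibition relative to vehicle.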

Assay [4] in a line: NCI Yeast Anticancer Drug Screen. Data for the cln2 rad14 strain (AID 165).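 Also: 0% = growth equal to vehicle treated cultures.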 Particulars: S. cerevisiae cln2 rad14 strain, active compounds read high. In short, it runs like this: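 cln2 rad14 yeast strain; compound exposure; growth inhibition read vs vehicle controls.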
Assay [5] can be described thus: NCI Yeast Anticancer Drug Screen. Data for the bub3 strain (AID 167). Particulars: S. cerevisiae bub3 mutant strain, active compounds read high. In short, it runs like this:
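Screening used yeast with an engineered genetic alteration affecting cell cycle control. Compound-exposed cultures were compared with vehicle cultures, and reduced growth was taken as inhibition.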

Assay [6] in a line: NCI Yeast Anticancer Drug Screen. Data for the mlh1 rad18 strain (AID 175). As to conditions: S. cerevisiae mlh1 rad18 strain growth inhibition, active compounds read high. A digest of the protocol: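 Yeast w/ defined DNA-repair lesions; compound exposure; growth vs vehicle controls → % inhibition.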
[7] abbreviates: at 5.0 µM (retest, dose inferred, filed as 0.5).
Where [8] appears, read: at 50.0 µM (retest, dose inferred, filed as 5.0).

Molecules are shown by their SMILES. Compounds without any hit were thinned out: in the full panel of roughly 79,000, 15% have a hit. A number with no mark means an inactive call. Active and inactive are the calls of the source. Rule as the data show it: active = growth inhibition above about 70%; inactive = the rest.

Consider `O=C(Cc1ccccc1)NC(C(=O)c1ccccc1)c1ccccc1` (stereo not given), for which the growth inhibition was 36% in assay [1] (setting [7]); 55% in assay [1] (setting [8]); 75.5% (active) in assay [1] (at 50.0 µM); 21% in assay [2] (setting [7]); 40% in assay [2] (setting [8]); 31.1% in assay [2] (at 50.0 µM). Moreover, the growth inhibition in assay [3] (setting [7]) is 36%; in assay [3] (setting [8]) it was 47%; in assay [3] (at 50.0 µM), 72.2% (active); in assay [4] (setting [7]), 25%; in assay [4] (setting [8]) it was 26%; in assay [4] (at 50.0 µM) it was 57%. Also, the growth inhibition in assay [5] (setting [7]) was 48%; in assay [5] (setting [8]), 72% (active); in assay [5] (at 50.0 µM), 83.2% (active); in assay [6] (setting [7]), 35%; in assay [6] (setting [8]), 53%; in assay [6] (at 50.0 µM), 73.7% (active).
As to `CCOC(=O)C(=O)CC(=O)C(Br)C(Br)c1ccc(Cl)cc1` (stereo not given), the growth inhibition in assay [1] (setting [7]) was 78% (active); in assay [1] (setting [8]) it was 99% (active); in assay [1] (at 50.0 µM), 99.5% (active); in assay [2] (setting [7]), 85% (active); in assay [2] (setting [8]), 99% (active); in assay [2] (at 50.0 µM), 99.6% (active). For the same compound, the growth inhibition in assay [3] (setting [7]) is 97% (active); in assay [3] (setting [8]) it was 99% (active); in assay [3] (at 50.0 µM), 99.4% (active); in assay [4] (setting [7]), 69%; in assay [4] (setting [8]), 100% (active); in assay [4] (at 50.0 µM), 99% (active). Also, the growth inhibition in assay [5] (setting [7]) was 92% (active); in assay [5] (setting [8]) it was 99% (active); in assay [5] (at 50.0 µM), 99.3% (active); in assay [6] (setting [7]), 90% (active); in assay [6] (setting [8]), 99% (active); in assay [6] (at 50.0 µM) it was 99.5% (active).
Consider `CCc1c(-c2ccccc2)c(CN2CCCCC2)c2ccccn12`, for which the growth inhibition is 6% in assay [1] (setting [7]); 3% in assay [1] (setting [8]); -1.4% in assay [1] (at 50.0 µM); 13% in assay [2] (setting [7]); 13% in assay [2] (setting [8]); -4.85% in assay [2] (at 50.0 µM). For the same compound, the growth inhibition in assay [3] (setting [7]) is 0%; in assay [3] (setting [8]), 37%; in assay [3] (at 50.0 µM), 88.2% (active); in assay [4] (setting [7]), -6%; in assay [4] (setting [8]) it was 26%; in assay [4] (at 50.0 µM), -20%. Moreover, the growth inhibition in assay [5] (setting [7]) is -4%; in assay [5] (setting [8]), 26%; in assay [5] (at 50.0 µM), -5.5%; in assay [6] (setting [7]), -12%; in assay [6] (setting [8]), 5%; in assay [6] (at 50.0 µM), 21.9%.
`Cc1cc(C)c(C(=O)C(Br)C(Br)c2ccccc2)c(C)c1` (stereo not given): the growth inhibition was 54% in assay [1] (setting [7]); 94% (active) in assay [1] (setting [8]); 95.6% (active) in assay [1] (at 50.0 µM); 43% in assay [2] (setting [7]); 97% (active) in assay [2] (setting [8]); 95.5% (active) in assay [2] (at 50.0 µM). Moreover, the growth inhibition is 63% in assay [3] (setting [7]); 95% (active) in assay [3] (setting [8]); 95.8% (active) in assay [3] (at 50.0 µM); 15% in assay [4] (setting [7]); 91% (active) in assay [4] (setting [8]); 83.4% (active) in assay [4] (at 50.0 µM). Also, the growth inhibition is 47% in assay [5] (setting [7]); 93% (active) in assay [5] (setting [8]); 94.5% (active) in assay [5] (at 50.0 µM); 46% in assay [6] (setting [7]); 94% (active) in assay [6] (setting [8]); 95.6% (active) in assay [6] (at 50.0 µM).
In the case of `C[n+]1c(/C=C/c2ccccc2Cl)sc2ccccc21`, the growth inhibition is 83% (active) in assay [1] (setting [7]); 96% (active) in assay [1] (setting [8]); 97.2% (active) in assay [1] (at 50.0 µM); 99% (active) in assay [2] (setting [7]); 99% (active) in assay [2] (setting [8]); 94.2% (active) in assay [2] (at 50.0 µM). Also, the growth inhibition was 52% in assay [3] (setting [7]); 88% (active) in assay [3] (setting [8]); 98.2% (active) in assay [3] (at 50.0 µM); 59% in assay [4] (setting [7]); 92% (active) in assay [4] (setting [8]); 98.5% (active) in assay [4] (at 50.0 µM). The growth inhibition is 98% (active) in assay [5] (setting [7]); 98% (active) in assay [5] (setting [8]); 89.5% (active) in assay [5] (at 50.0 µM); 98% (active) in assay [6] (setting [7]); 98% (active) in assay [6] (setting [8]); 98.7% (active) in assay [6] (at 50.0 µM).
`Cc1ccc(O)c(Cc2ccc(Cl)cc2)c1`: the growth inhibition in assay [1] (setting [7]) is -146%; in assay [1] (setting [8]), 97% (active); in assay [1] (at 50.0 µM), 74.7% (active); in assay [2] (setting [7]) it was -54%; in assay [2] (setting [8]), 99% (active); in assay [2] (at 50.0 µM), 99.8% (active). The growth inhibition in assay [3] (setting [7]) was -56%; in assay [3] (setting [8]) it was 99% (active); in assay [3] (at 50.0 µM) it was 64.3%; in assay [4] (setting [7]) it was -80%; in assay [4] (setting [8]) it was 99% (active); in assay [4] (at 50.0 µM), 99.5% (active). For the same compound, the growth inhibition in assay [5] (setting [7]) is -76%; in assay [5] (setting [8]), 98% (active); in assay [5] (at 50.0 µM) it was 99.6% (active); in assay [6] (setting [7]), -119%; in assay [6] (setting [8]) it was 96% (active); in assay [6] (at 50.0 µM) it was 99.6% (active).
Take `Cc1ccc(S(=O)(=O)/C=C/C(=O)c2ccc3ccccc3c2)cc1`: the growth inhibition in assay [1] (setting [7]) is 83% (active); in assay [1] (setting [8]), 86% (active); in assay [1] (at 50.0 µM), 97.2% (active); in assay [2] (setting [7]) it was 96% (active); in assay [2] (setting [8]), 95% (active); in assay [2] (at 50.0 µM), 98.4% (active). The growth inhibition in assay [3] (setting [7]) is 84% (active); in assay [3] (setting [8]) it was 96% (active); in assay [3] (at 50.0 µM) it was 95.9% (active); in assay [4] (setting [7]) it was 20%; in assay [4] (setting [8]) it was 91% (active); in assay [4] (at 50.0 µM) it was 96.5% (active). Also, the growth inhibition was 47% in assay [5] (setting [7]); 96% (active) in assay [5] (setting [8]); 94.5% (active) in assay [5] (at 50.0 µM); 88% (active) in assay [6] (setting [7]); 95% (active) in assay [6] (setting [8]); 97.1% (active) in assay [6] (at 50.0 µM).
Turning to `C=CCNC(=O)c1ccccc1C(=O)O`, the growth inhibition in assay [1] (setting [7]) was 2%; in assay [1] (setting [8]) it was 28%; in assay [1] (at 50.0 µM), 63.2%; in assay [2] (setting [7]), 1%; in assay [2] (setting [8]) it was 1%; in assay [2] (at 50.0 µM) it was 36.6%. Further, the growth inhibition is 0% in assay [3] (setting [7]); 1% in assay [3] (setting [8]); 28.2% in assay [3] (at 50.0 µM); 2% in assay [4] (setting [7]); 18% in assay [4] (setting [8]); 23.6% in assay [4] (at 50.0 µM). Also, the growth inhibition in assay [5] (setting [7]) is 4%; in assay [5] (setting [8]) it was 7%; in assay [5] (at 50.0 µM), 68.2%; in assay [6] (setting [7]), 3%; in assay [6] (setting [8]), 13%; in assay [6] (at 50.0 µM) it was 46.7%.
With `O=C1C(=O)c2ccccc2C=C1Br`, the growth inhibition is 50% in assay [1] (setting [7]); 99% (active) in assay [1] (setting [8]); 99% (active) in assay [1] (at 50.0 µM); 91% (active) in assay [2] (setting [7]); 99% (active) in assay [2] (setting [8]); 99.2% (active) in assay [2] (at 50.0 µM). For the same compound, the growth inhibition was 75% (active) in assay [3] (setting [7]); 99% (active) in assay [3] (setting [8]); 99.2% (active) in assay [3] (at 50.0 µM); 67% in assay [4] (setting [7]); 99% (active) in assay [4] (setting [8]); 98.2% (active) in assay [4] (at 50.0 µM). For the same compound, the growth inhibition in assay [5] (setting [7]) is 93% (active); in assay [5] (setting [8]) it was 99% (active); in assay [5] (at 50.0 µM), 98.7% (active); in assay [6] (setting [7]) it was 85% (active); in assay [6] (setting [8]), 99% (active); in assay [6] (at 50.0 µM), 98.8% (active).
For `CCCNC(=O)c1cc2ccccc2cc1C(=O)OC`, the growth inhibition in assay [1] (setting [7]) is 59%; in assay [1] (setting [8]), 90% (active); in assay [1] (at 50.0 µM) it was 86% (active); in assay [2] (setting [7]), 48%; in assay [2] (setting [8]) it was 90% (active); in assay [2] (at 50.0 µM) it was 88.5% (active). Besides, the growth inhibition in assay [3] (setting [7]) was 51%; in assay [3] (setting [8]), 95% (active); in assay [3] (at 50.0 µM) it was 81.9% (active); in assay [4] (setting [7]) it was 49%; in assay [4] (setting [8]) it was 74% (active); in assay [4] (at 50.0 µM), 81.1% (active). Besides, the growth inhibition in assay [5] (setting [7]) was 68%; in assay [5] (setting [8]), 94% (active); in assay [5] (at 50.0 µM) it was 88.3% (active); in assay [6] (setting [7]), 65%; in assay [6] (setting [8]), 94% (active); in assay [6] (at 50.0 µM), 86.2% (active).
